According to paper PMC4336329 (PLoS ONE, 2015):
Screen size: about 310,000 compounds; about 14,000 (4.5%) showed an effect of 50% or more. The effect is printed as a negative number. The entries come from a sample that favours strong results as a whole.

molecular target: human ether-à-go-go-related gene (hERG) potassium channel (human, UniProt Q12809); assay: primary screen, population patch clamp on CHO cells stably expressing hERG; higher = less effect of the substance
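Further: peak tail current of the secondary pulse compared with the same well before compound.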

Sequence of human ether-à-go-go-related gene (hERG) potassium channel (Q12809 whole entry, looked up): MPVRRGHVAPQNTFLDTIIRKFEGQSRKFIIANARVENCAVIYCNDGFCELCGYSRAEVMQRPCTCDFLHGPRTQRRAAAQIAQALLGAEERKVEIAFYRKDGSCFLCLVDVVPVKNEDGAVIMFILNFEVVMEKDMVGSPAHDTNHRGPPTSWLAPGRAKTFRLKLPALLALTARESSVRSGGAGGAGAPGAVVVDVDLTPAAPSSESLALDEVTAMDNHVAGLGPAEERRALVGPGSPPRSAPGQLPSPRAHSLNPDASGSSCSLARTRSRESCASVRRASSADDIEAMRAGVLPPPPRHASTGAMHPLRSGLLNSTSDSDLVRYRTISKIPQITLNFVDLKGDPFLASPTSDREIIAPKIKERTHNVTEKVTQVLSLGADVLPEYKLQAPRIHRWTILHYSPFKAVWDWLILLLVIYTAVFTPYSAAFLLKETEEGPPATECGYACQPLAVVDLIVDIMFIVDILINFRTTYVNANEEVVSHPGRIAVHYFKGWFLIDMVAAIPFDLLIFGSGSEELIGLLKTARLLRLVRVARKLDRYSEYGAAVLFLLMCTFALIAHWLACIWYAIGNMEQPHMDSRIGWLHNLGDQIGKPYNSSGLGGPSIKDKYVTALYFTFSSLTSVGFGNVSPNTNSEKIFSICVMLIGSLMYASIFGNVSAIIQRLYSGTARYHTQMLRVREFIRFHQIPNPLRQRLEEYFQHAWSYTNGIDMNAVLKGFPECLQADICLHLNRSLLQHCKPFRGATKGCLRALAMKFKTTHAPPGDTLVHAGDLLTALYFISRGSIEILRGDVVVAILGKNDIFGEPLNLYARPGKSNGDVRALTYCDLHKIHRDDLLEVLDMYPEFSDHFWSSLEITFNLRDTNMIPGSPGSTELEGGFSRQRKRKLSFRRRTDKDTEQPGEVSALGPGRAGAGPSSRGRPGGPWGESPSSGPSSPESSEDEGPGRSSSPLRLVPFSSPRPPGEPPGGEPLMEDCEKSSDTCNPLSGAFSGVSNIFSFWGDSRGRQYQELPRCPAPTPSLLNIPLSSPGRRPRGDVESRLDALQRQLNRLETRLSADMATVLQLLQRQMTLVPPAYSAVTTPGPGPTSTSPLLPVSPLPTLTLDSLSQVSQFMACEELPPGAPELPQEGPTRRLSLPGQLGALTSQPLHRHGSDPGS

Compared with COc1nccnc1NS(=O)(=O)c1ccc(NCc2ccccc2O)cc1, CC(=O)c1ccc(NC(=O)C2CC2c2ccccc2)cc1 (centres unmarked) is lower in “hERG current change (%, negative = inhibition) at 10uM” value: 7.4% for the first, 3.25% for the second.

Compared with CC(=O)Nc1ccc(S(=O)(=O)N2CCSC2)cc1, CCOC(=O)N1CCN(S(=O)(=O)c2ccc3c(c2)oc(=O)n3C)CC1 is lower in “hERG current change (%, negative = inhibition) at 10uM” value: 1.65% for the first, -0.295% for the second.

Going from COc1ccc(N2CCN(c3ncnc4scc(-c5ccc(C)cc5)c34)CC2)cc1 to COc1ccc(NC2CCCN(Cc3cccc4cnccc34)C2)cc1 (centres unmarked), the “hERG current change (%, negative = inhibition) at 10uM” value falls from 13% to -18.5%.

First: CC(C)(C)NC(=O)C(c1ccc(O)cc1)N(C(=O)CCC(=O)Nc1ccccn1)c1ccc(F)cc1 (centres unmarked)
Second: Cc1cc(NC(=O)CCC(=O)N(c2ccccc2)C(C(=O)NC2CCCC2)c2ccncc2)no1 (centres unmarked)
The “hERG current change (%, negative = inhibition) at 10uM” value of the first is higher: 8.1% for the first, 2.53% for the second.

Going from COC(=O)C(CCSC)NC(=O)c1cccc([N+](=O)[O-])c1 (centres unmarked) to CCOC(=O)C1C(=O)C=C(c2ccc(C)cc2)CC1c1cccc([N+](=O)[O-])c1 (centres unmarked), the “hERG current change (%, negative = inhibition) at 10uM” value rises from -12.1% to -4.88%.

Compared with CC1=NOC(=O)/C1=C\c1ccc(-c2cccc(Cl)c2)o1, Clc1cccc(Oc2cnc3ccccc3n2)c1 is lower in “hERG current change (%, negative = inhibition) at 10uM” value: 10.4% for the first, -25.8% for the second.

Compared with NC(=O)[C@H]1CC2(CC(c3cccc(NC(=O)[C@H]4CCC(=O)N4)c3)=NO2)CN1C(=O)c1ccccc1C(=O)c1ccccc1 (some centres unmarked), CC(CCN1CCC(n2nccc2NC(=O)c2ccccc2Cl)CC1)c1ccccc1 (centres unmarked) is lower in “hERG current change (%, negative = inhibition) at 10uM” value: 14.7% for the first, -82.7% for the second.

Going from CC1CN(CCOc2cccc(Oc3ccccc3)c2)CC(C)O1.O=C(O)C(=O)O (centres unmarked) to CC1CN(CCCCOc2cccc(Oc3ccccc3)c2)CC(C)O1.O=C(O)C(=O)O (centres unmarked), the “hERG current change (%, negative = inhibition) at 10uM” value falls from 5.01% to -35.9%.

First: CC1CCN(CCCCOc2cccc(Br)c2)CC1.O=C(O)C(=O)O
Second: CC1CCN(CCOc2cccc(Br)c2)CC1.O=C(O)C(=O)O
The “hERG current change (%, negative = inhibition) at 10uM” value of the first is lower: -69% for the first, -20.3% for the second.

Compared with CC1CCCN(CCOc2cccc(Oc3ccccc3)c2)C1.O=C(O)C(=O)O (centres unmarked), Cc1cc(=O)oc2cc(OCCc3ccccc3)ccc12 is higher in “hERG current change (%, negative = inhibition) at 10uM” value: -64.7% for the first, -0.326% for the second.

Compared with O=C(NCc1ccc2c(c1)OCO2)C1CCC(=O)N1C1CCCCC1 (centres unmarked), O=C(CN1C(=O)c2ccccc2S1(=O)=O)N1CCN(Cc2ccc3c(c2)OCO3)CC1 is lower in “hERG current change (%, negative = inhibition) at 10uM” value: -9.26% for the first, -12.8% for the second.

First: C=CCOc1ccc(CNc2ccc3[nH]c(=O)[nH]c3c2)cc1
Second: CCOC(=O)C1C(=O)C=C(c2ccc(C)cc2)CC1c1ccccc1 (centres unmarked)
The “hERG current change (%, negative = inhibition) at 10uM” value of the first is lower: 1.57% for the first, 28.2% for the second.

First: O=C(NCc1cccnc1)C1CCN(S(=O)(=O)c2cccc(C(F)(F)F)c2)CC1
Second: COCC(C)N1CCC(n2nccc2NC(=O)c2ccccc2Cl)CC1 (centres unmarked)
The “hERG current change (%, negative = inhibition) at 10uM” value of the first is higher: 2.69% for the first, -47.9% for the second.

Going from Cc1cccc(NC(=S)N(CCN2CCOCC2)Cc2ccccc2F)c1 to Cc1ccc(C)c(CN2CCCN(C(=O)Cn3ncc4c3-c3ccccc3OC4)C2)c1, the “hERG current change (%, negative = inhibition) at 10uM” value rises from -25% to -2.82%.

Going from CCOC(=O)N1CCN(C(=O)Cn2ncc3c2-c2ccccc2OC3)CC1 to CCN1CCN(C(=O)Cn2ncc3c2-c2ccccc2OC3)CC1, the “hERG current change (%, negative = inhibition) at 10uM” value falls from -3.57% to -10.1%.

Going from O=C(Cn1ncc2c1-c1ccccc1OC2)N1CCN(Cc2ccc3c(c2)OCO3)CC1 to O=C(Cn1ncc2c1-c1ccccc1OC2)N1CCN(Cc2ccccc2)CC1, the “hERG current change (%, negative = inhibition) at 10uM” value falls from -61.3% to -68.5%.

Going from COC(=O)[C@@H](NC(=O)NCCC1=CCCCC1)C(C)C to COC(=O)CCCC(=O)N1CCCC(CCC(=O)NCc2ccc(F)c(F)c2)C1 (centres unmarked), the “hERG current change (%, negative = inhibition) at 10uM” value rises from -3.29% to 0.17%.

Going from COc1cc(/C=N/N2CCCCC2)cc([N+](=O)[O-])c1O to CC(CN1CCC(n2nccc2NC(=O)C2CCCC2)CC1)c1ccccc1 (centres unmarked), the “hERG current change (%, negative = inhibition) at 10uM” value falls from 20.8% to -24%.

Compared with CC(C)CCN1CCC(n2nccc2NC(=O)C2CCOC2)CC1 (centres unmarked), CC(CN1CCC(n2nccc2NC(=O)c2ccccc2Cl)CC1)c1ccccc1 (centres unmarked) is lower in “hERG current change (%, negative = inhibition) at 10uM” value: 15.3% for the first, -68.9% for the second.

Going from Cc1cc(-c2ccco2)n(CC(=O)NCc2ccco2)n1 to CCOC(=O)C1C(=O)C=C(c2ccc(Br)cc2)CC1c1ccco1 (centres unmarked), the “hERG current change (%, negative = inhibition) at 10uM” value falls from 8.48% to -23.2%.

Compared with CCC(C(=O)N1CC2(C)CC1CC(C)(C)C2)N1C(=O)c2ccccc2C1=O (centres unmarked), CCOC(=O)C1C(=O)C=C(c2ccc([N+](=O)[O-])cc2)CC1c1ccccc1 (centres unmarked) is lower in “hERG current change (%, negative = inhibition) at 10uM” value: -18.3% for the first, -63.5% for the second.

Compared with CCOc1ccc2c(c1)-c1c(ssc1=S)C(C)(C)N2C, CCOC(=O)C1C(=O)C=C(c2ccc(NS(C)(=O)=O)cc2)CC1c1ccco1 (centres unmarked) is lower in “hERG current change (%, negative = inhibition) at 10uM” value: -3.7% for the first, -80.3% for the second.
